# Source: PubChem BioAssay (NCATS)
# Records with an inconclusive call do not appear. Activity calls are given as the source filed them. Calls follow the shape of the dose curve; as a rule, active = well fitted activation curve with a large enough effect; inconclusive = small, poorly fitted or top-dose-only effect; inactive = flat fitted curve, though single readings scatter.
# Assay: qHTS for Activators of Parkin Expression: LOPAC Validation Assay (NLuc Reporter) (AID 720572)
# Settings: Parkin promoter NanoLuc reporter cells, luminescence; series mostly up to 46.1 µM; activation: at the top concentration
# Summary of the method: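 NLuc signal, read 10 min after reagent and following a prior FLuc read, is normalized to DMSO (0) and positive controls (100%). Cells: neuronal Parkin-promoter coincidence reporter line; compounds tested 7-point, 24 h, 37 C, 5% CO2.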
# Potency is read from the fitted curve at half-maximal effect.
Structure (SMILES),activation,Potency
Nc1ccc(CCNc2ncnc3c2ncn3C2OC(CO)C(O)C2O)cc1 (stereo not drawn),2.4% (inactive),–
CCCCCCN(CCCCCC)C(=O)Cc1c(-c2ccc(F)cc2)[nH]c2ccccc12,-4.79% (inactive),–
N[C@H](C(=O)O)[C@H](O)C(=O)O,1.66% (inactive),–
CNc1ncnc2c1ncn2[C@H]1C[C@H](OP(=O)(O)O)[C@@H](COP(=O)(O)O)O1,1.45% (inactive),–
O=c1[nH]ccc2c(O)cccc12,2.85% (inactive),–
O=C1Cc2c([nH]c3ccc(Br)cc23)-c2ccccc2N1,–,5.8 µM (active)
C=C1C(=O)O[C@@H]2[C@H]3O[C@]3(C)CCC=C(C)CC[C@@H]12,-16.5% (inactive),–
N#CC(C#N)=C(N)/C(C#N)=C/c1ccc(O)cc1,-2.65% (inactive),–
CC[C@H](NC(=O)c1c(C)c(-c2ccccc2)nc2ccccc12)c1ccccc1,-2.92% (inactive),–
C[C@H](O)C(=O)C1=Nc2c(nc(N)[nH]c2=O)NC1,-5.44% (inactive),–
CCN1C(=O)C=CC1=O,2.37% (inactive),–
CNCCc1cnc(CCC(c2ccccc2)c2ccccc2)[nH]1,-5.75% (inactive),–
COc1cc(C(O)CO)ccc1O (stereo not drawn),-2.12% (inactive),–
NC1C=CC=C(C(=O)O)C1 (stereo not drawn),-1.47% (inactive),–
O=C(O)/C=C/c1cnc[nH]1,2.23% (inactive),–
CN1CCC2(CCN3CCc4c(oc5ccccc45)C3C2)N(C)C1=O (stereo not drawn),-2.31% (inactive),–
CN1Cc2sccc2C(c2ccc(O)c(O)c2)C1 (stereo not drawn),10.7% (inactive),–
C=C1C[C@@]23CC[C@H]4[C@@](C)(CCC[C@@]4(C)C(=O)O)[C@@H]2CC[C@]1(O)C3,5.63% (inactive),–
Cc1nc2n(c(=O)c1CCN1CCC(c3noc4cc(F)ccc34)CC1)CCCC2O (stereo not drawn),-3.77% (inactive),–

Structure (SMILES),activation,Potency
[N-]=[N+]=Nc1ccc(C(=O)CSC[C@H](NC(=O)CC[C@H](N)C(=O)O)C(=O)NCC(=O)O)cc1,10.9% (inactive),–
N#Cc1cc2nc(O)c(O)nc2cc1[N+](=O)[O-],-2.51% (inactive),–
NOCC(=O)O,-1.03% (inactive),–
c1ccc(C(NCCNC(c2ccccc2)c2ccccc2)c2ccccc2)cc1,27.3% (inactive),–
Cc1cc(Cn2cnc3c2C[C@@H](C(=O)O)N(C(=O)C(c2ccccc2)c2ccccc2)C3)ccc1N,-0.733% (inactive),–
N[C@H](C(=O)O)[C@H]1C[C@@H]1C(=O)O,-3.73% (inactive),–
CCN(CC)CCCCCCCCOC(=O)c1cc(OC)c(OC)c(OC)c1,0.104% (inactive),–
Nc1ncnc2c1nc(Br)n2C1OC2COP(=O)(O)O[C@@H]2C1O (stereo partly drawn),5.85% (inactive),–
COc1cc(C(O)C(=O)O)ccc1O (stereo not drawn),-3.84% (inactive),–
CC(C)C[C@H](NC(=O)C1OC1C(=O)O)C(=O)NCCCCN=C(N)N (stereo partly drawn),-3.3% (inactive),–
COCc1nc2c([nH]1)c(=O)n(C)c(=O)n2CC(C)C,-0.673% (inactive),–
CC(=O)NCCc1c[nH]c2ccc(O)cc12,2.89% (inactive),–
N[C@@H](Cc1ccc(F)cc1)C(=O)O,4.31% (inactive),–
NC1CCN(O)C1=O (stereo not drawn),4.07% (inactive),–
NC(C(=O)N[C@@H]1C(=O)N2C(C(=O)O)=C(Cl)CS[C@H]12)c1ccccc1 (stereo partly drawn),-2.02% (inactive),–
O=C1C2C=CC=CC2=NC(=S)N1CCN1CCC(=C(c2ccc(F)cc2)c2ccc(F)cc2)CC1 (stereo not drawn),-1.31% (inactive),–
OCC1NCC(O)C(O)C1O (stereo not drawn),-6.42% (inactive),–
CSC(N)=NCCC[C@H](N)C(=O)O,-0.788% (inactive),–
CC1C(=O)N(C)C(=O)c2nc[nH]c21 (stereo not drawn),-1.77% (inactive),–
